# Results as given in PubChem BioAssay (EPA / NIEHS).
# The source made the active and inactive calls. How the source made its calls: active means hit-call score of the fitted dose curve at least 0.9, where 1 is the maximum; inactive means score below 0.9.
# Read-out: Vascular endothelial growth factor receptor 2 (Homo sapiens) (UniProt P35968)
# Assay: BSK_4H_VEGFRII: BioMAP Diversity Plus: 4H Assay for Vascular endothelial growth factor receptor 2 (VEGFR2) Biomarker Activity (AID 2283031)
# Details: primary human endothelial cells (HUVEC); actives raise or lower the signal
# Summary of the method: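 Primary human umbilical vein endothelial cells (4H system), 24 h exposure; cell-surface VEGFR2 measured by ELISA. Bidirectional fitting versus DMSO; cytotoxicity checked in parallel by SRB total-protein staining.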
row,SMILES,outcome
1,O=P(O)(O)CCCl,inactive
2,CC(C)(C)C(=O)C(Oc1ccc(Cl)cc1)n1cncn1 (stereo not drawn),inactive
3,C=C(C)CN(CC)c1c([N+](=O)[O-])cc(C(F)(F)F)cc1[N+](=O)[O-],inactive
4,C=CCOC(=O)C(C)(C)OC(=O)c1cc(-n2c(=O)cc(C(F)(F)F)n(C)c2=O)ccc1Cl,inactive
5,CCN(CC)C(=O)C(C)Oc1cccc2ccccc12 (stereo not drawn),inactive
6,COCc1cnc(C2=NC(C)(C(C)C)C(=O)N2)c(C(=O)O)c1 (stereo not drawn),inactive
7,O=C1C2CC=CCC2C(=O)N1SC(Cl)(Cl)Cl (stereo not drawn),inactive
8,CCCC(=NOCC)C1=C(O)CC(CC(C)SCC)CC1=O (stereo not drawn),inactive
9,CO/N=C(/C1=NOCCO1)c1ccccc1Oc1ncnc(Oc2ccccc2Cl)c1F,inactive
10,CC(C)Oc1cccc(NC(=O)c2ccccc2C(F)(F)F)c1,inactive
11,CC(C)C1(C)N=C(c2ncccc2C(=O)O)NC1=O (stereo not drawn),inactive
12,COCC(=O)N(c1c(C)cccc1C)C(C)C(=O)OC (stereo not drawn),inactive
13,CC(C)N1C(=O)N(c2ccccc2)CSC1=NC(C)(C)C,inactive
14,CCNP(=S)(OC)O/C(C)=C/C(=O)OC(C)C (stereo not drawn),inactive
15,CNC(=O)Oc1cccc2ccccc12,inactive

# Read-out: Human Leukocyte Antigen - DR isotype (HLADR), HLA-DRA (gene 3122)
# Assay: BSK_BE3C_HLADR: BioMAP Diversity Plus: BE3C Assay for Human Leukocyte Antigen - DR isotype (HLADR) Biomarker Activity (AID 2283032)
# Details: primary human bronchial epithelial cells; actives raise or lower the signal
# Summary of the method: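 Primary human bronchial epithelial cells (BE3C); 24 h chemical exposure; HLA-DR by ELISA; bidirectional curve fit vs DMSO baseline.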
SMILES,outcome,AC50
Cc1c(COC(=O)[C@@H]2[C@H](/C=C(\Cl)C(F)(F)F)C2(C)C)cccc1-c1ccccc1,inactive,–
O=c1n(Cl)c(=O)n(Cl)c(=O)n1Cl,inactive,–
CC1(C)CCC(=Cc2ccc(Cl)cc2)C1(O)Cn1cncn1 (stereo not drawn),inactive,–
COC(=O)N(C(=O)N1CO[C@@]2(C(=O)OC)Cc3cc(Cl)ccc3C2=N1)c1ccc(OC(F)(F)F)cc1,–,13.8 µM (active)
CC1(C)CON(Cc2ccccc2Cl)C1=O,inactive,–
COC(=O)NC(=S)Nc1ccccc1NC(=S)NC(=O)OC,inactive,–
N#CN=C1SCCN1Cc1ccc(Cl)nc1,inactive,–
CS(=O)(=O)c1cc(C(F)(F)F)ccc1C(=O)c1cnoc1C1CC1,inactive,–
COP(=S)(OC)SCn1nnc2ccccc2c1=O,inactive,–
O=C(O)c1c(Cl)ccc2cc(Cl)cnc12,inactive,–
CCCCOCN(C(=O)CCl)c1c(CC)cccc1CC,–,29.8 µM (active)
CC(C)N1C(=O)c2ccccc2NS1(=O)=O,inactive,–
CCCCC(O)(Cn1cncn1)c1ccc(Cl)cc1Cl (stereo not drawn),–,16 µM (active)
COCC(C)N(C(=O)CCl)c1c(C)csc1C (stereo not drawn),inactive,–
CC1(C)C(C=C(Cl)Cl)C1C(=O)OC(C#N)c1cccc(Oc2ccccc2)c1 (stereo not drawn),inactive,–
CCOP(=S)(OCC)Oc1nc(Cl)n(C(C)C)n1,inactive,–

SMILES,outcome,AC50
COP(=O)(OC)O/C(C)=C/C(=O)N(C)C,inactive,–
CCN(CC)c1nc(C)cc(OP(=S)(OC)OC)n1,–,20 µM (active)
Cc1cc(C)nc(Nc2ccccc2)n1,inactive,–
CC(C)(C)C(=O)C(Oc1ccc(Cl)cc1)n1cncn1 (stereo not drawn),inactive,–
C=C(C)CN(CC)c1c([N+](=O)[O-])cc(C(F)(F)F)cc1[N+](=O)[O-],inactive,–
C=CCOC(=O)C(C)(C)OC(=O)c1cc(-n2c(=O)cc(C(F)(F)F)n(C)c2=O)ccc1Cl,inactive,–
CCN(CC)C(=O)C(C)Oc1cccc2ccccc12 (stereo not drawn),inactive,–
COCc1cnc(C2=NC(C)(C(C)C)C(=O)N2)c(C(=O)O)c1 (stereo not drawn),inactive,–
O=C1C2CC=CCC2C(=O)N1SC(Cl)(Cl)Cl (stereo not drawn),–,12.3 µM (active)
CO/N=C(/C1=NOCCO1)c1ccccc1Oc1ncnc(Oc2ccccc2Cl)c1F,–,11.1 µM (active)
CC(C)Oc1cccc(NC(=O)c2ccccc2C(F)(F)F)c1,inactive,–
CC(C)C1(C)N=C(c2ncccc2C(=O)O)NC1=O (stereo not drawn),inactive,–
COCC(=O)N(c1c(C)cccc1C)C(C)C(=O)OC (stereo not drawn),inactive,–
CC(C)N1C(=O)N(c2ccccc2)CSC1=NC(C)(C)C,–,28.9 µM (active)
CCNP(=S)(OC)O/C(C)=C/C(=O)OC(C)C (stereo not drawn),inactive,–
CNC(=O)Oc1cccc2ccccc12,inactive,–

# Read-out: Vascular cell adhesion molecule 1 (VCAM1), VCAM1 (gene 7412)
# Assay: BSK_4H_VCAM1: BioMAP Diversity Plus: 4H Assay for Vascular cell adhesion molecule 1 (VCAM1) Biomarker Activity (AID 2283033);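 on outcome: cell-surface VCAM-1 protein measured by ELISA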
# Details: primary human endothelial cells (HUVEC); actives raise or lower the signal
# Summary of the method: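 HUVEC, 24 h post-dose; VCAM-1 by ELISA. Bidirectional curve fit vs DMSO baseline. Parallel SRB total-protein stain (0.1% SRB after 10% TCA fixation, 560 nm) for cytotoxicity.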
SMILES,AC50,outcome
Cc1c(COC(=O)[C@@H]2[C@H](/C=C(\Cl)C(F)(F)F)C2(C)C)cccc1-c1ccccc1,3.91 µM (active),–
O=c1n(Cl)c(=O)n(Cl)c(=O)n1Cl,–,inactive
CC1(C)CCC(=Cc2ccc(Cl)cc2)C1(O)Cn1cncn1 (stereo not drawn),–,inactive
COC(=O)N(C(=O)N1CO[C@@]2(C(=O)OC)Cc3cc(Cl)ccc3C2=N1)c1ccc(OC(F)(F)F)cc1,–,inactive
CC1(C)CON(Cc2ccccc2Cl)C1=O,–,inactive
Cn1c(-c2ccccc2)cc(-c2ccccc2)[n+]1C,–,inactive
COC(=O)NC(=S)Nc1ccccc1NC(=S)NC(=O)OC,0.312 µM (active),–
N#CN=C1SCCN1Cc1ccc(Cl)nc1,–,inactive
CS(=O)(=O)c1cc(C(F)(F)F)ccc1C(=O)c1cnoc1C1CC1,–,inactive
COP(=S)(OC)SCn1nnc2ccccc2c1=O,–,inactive
CCSC(=O)N1CCCCCC1,–,inactive
O=C(O)c1c(Cl)ccc2cc(Cl)cnc12,–,inactive
CCCCOCN(C(=O)CCl)c1c(CC)cccc1CC,28.9 µM (active),–
CC(C)N1C(=O)c2ccccc2NS1(=O)=O,–,inactive
CCCCC(O)(Cn1cncn1)c1ccc(Cl)cc1Cl (stereo not drawn),–,inactive
COCC(C)N(C(=O)CCl)c1c(C)csc1C (stereo not drawn),–,inactive
CC1(C)C(C=C(Cl)Cl)C1C(=O)OC(C#N)c1cccc(Oc2ccccc2)c1 (stereo not drawn),–,inactive
CCOP(=S)(OCC)Oc1nc(Cl)n(C(C)C)n1,–,inactive

SMILES,AC50,outcome
COP(=O)(OC)O/C(C)=C/C(=O)N(C)C,–,inactive
CCN(CC)c1nc(C)cc(OP(=S)(OC)OC)n1,–,inactive
Cc1cc(C)nc(Nc2ccccc2)n1,–,inactive
O=P(O)(O)CCCl,–,inactive
CC(C)(C)C(=O)C(Oc1ccc(Cl)cc1)n1cncn1 (stereo not drawn),–,inactive
C=C(C)CN(CC)c1c([N+](=O)[O-])cc(C(F)(F)F)cc1[N+](=O)[O-],–,inactive
C=CCOC(=O)C(C)(C)OC(=O)c1cc(-n2c(=O)cc(C(F)(F)F)n(C)c2=O)ccc1Cl,–,inactive
CCN(CC)C(=O)C(C)Oc1cccc2ccccc12 (stereo not drawn),–,inactive
COCc1cnc(C2=NC(C)(C(C)C)C(=O)N2)c(C(=O)O)c1 (stereo not drawn),–,inactive
O=C1C2CC=CCC2C(=O)N1SC(Cl)(Cl)Cl (stereo not drawn),–,inactive
CCCC(=NOCC)C1=C(O)CC(CC(C)SCC)CC1=O (stereo not drawn),–,inactive
CO/N=C(/C1=NOCCO1)c1ccccc1Oc1ncnc(Oc2ccccc2Cl)c1F,–,inactive
CC(C)Oc1cccc(NC(=O)c2ccccc2C(F)(F)F)c1,–,inactive
CC(C)C1(C)N=C(c2ncccc2C(=O)O)NC1=O (stereo not drawn),–,inactive
COCC(=O)N(c1c(C)cccc1C)C(C)C(=O)OC (stereo not drawn),–,inactive
CC(C)N1C(=O)N(c2ccccc2)CSC1=NC(C)(C)C,29.8 µM (active),–
CCNP(=S)(OC)O/C(C)=C/C(=O)OC(C)C (stereo not drawn),–,inactive
CNC(=O)Oc1cccc2ccccc12,20 µM (active),–
